# S2 tox: viability counter-screen for ATXN expression inhibitors; S2 cells (HEK-293 line with an ATXN2-luciferase reporter) viability, CellTiter-Fluor protease fluorescence, 24 h; Potency, µM (doses to about 56.7 µM), most hits filed as cytotoxic; AID 651635; actives 0.49% (n = 400,000); further: nearly all actives have a fitted effect of over 40% in size
# MCF10A rerep: induces DNA re-replication in MCF 10a normal breast cells; MCF 10A DNA re-replication, Hoechst nuclear intensity, 48 h; Potency, µM (titrated, usually from 46.1 µM), hits mostly activators; actives 2.9% (n = 350,000); further: nearly all actives have a fitted effect of over 50% in size
# IL-1B inflam inh: inflammasome signaling inhibition, IL-1 beta readout. actives 4.7% (n = 360,000). THP-1 LPS/ATP IL-1B secretion, AlphaLISA, 16 h; stronger effect = lower value. AID 743279. activity change, % at 57.5 µM; in the data active means activity change below about -50%; inconclusive means mostly about -30% to -49%
#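 Secreted IL-1B measured by AlphaLISA bead assay after 16 h compound exposure of THP-1 cells; compounds (final up to 57.5 uM) added 1 h before LPS (250 ng/mL) and ATP (1.25 mM) stimulation; lower signal means less secretion.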
# ATXN2 expr inh: reduces ATXN2 reporter expression in HEK-293 cells | HEK-293 ATXN2-luciferase reporter, luminescence, 24 h | Potency, µM (highest dose often 57 µM), actives largely listed as inhibitors | actives 0.72% (n = 360,000); further: nearly all actives have a fitted effect of over 55% in size
#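 ATXN2-luciferase reporter cells (luciferase flanked by upstream and downstream ATXN2 gene portions) were treated 24 h at 37 °C with compounds at up to 57 uM. SteadyGlo luminescence gave expression; GF-AFC fluorescence gave viability.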
# PINK1 expr mod: changes PINK1 expression; PINK1 immunofluorescence, high-content cytometry, 24 h; Potency, µM (series often up to 76.6 µM), actives largely listed as activators; actives 0.2% (n = 410,000); active means well fitted activation curve with a large enough effect; inconclusive means small, poorly fitted or top-dose-only effect; cell line not stated here; further: nearly all actives have a fitted effect of over 65% in size
#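 Cells are seeded, rested 12 hours, then given compound at five concentrations or DMSO for 24 hours. After fixation, blocking and antibody staining, PINK1 amount and mitochondrial localization are scored; CCCP serves as control.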
# SW480 rerep: induces DNA re-replication in SW480 colon adenocarcinoma cells. SW480 DNA re-replication, Hoechst DNA content imaging, 48 h. AID 624297. actives 1.8% (n = 340,000). Potency, µM (series often up to 46.1 µM), most hits filed as activators; further: nearly all actives have a fitted effect of over 55% in size
#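 First, 250 cells per well were seeded. Next, compound or vehicle (23 nL) was pinned in, plates sat 48 hr at 37 C. Finally Hoechst was added for 40 min before fluorescence scanning.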
# Numbers stand for hits; - = inactive; ? = inconclusive; . = no result shown. Shown are actives, neighbours in structure and some others; about 7.1% of the full set was active somewhere. Unless noted, the call rests on the fitted dose curve; in most records, active means well fitted curve in the direction sought with a large enough effect; inconclusive means small, poorly fitted or top-dose-only effect, or another doubt; inactive means no such curve, though single readings can be large; an effect the other way counts as inactive or inconclusive.
SMILES,S2 tox,MCF10A rerep,IL-1B inflam inh,ATXN2 expr inh,PINK1 expr mod,SW480 rerep
CCn1c(-c2ccccc2F)nc2cc(NC(C)=O)cc(C(=O)N(C)Cc3cn(C)nc3C)c21,-,.,.,.,-,.
CN(C)CCNC(=O)c1ccc2nc(Cc3ccccc3)oc2c1,?,.,.,-,-,.
CC(C(=O)NC1CCCC1)N(C(=O)Cn1nnc(-c2ccc(F)cc2)n1)c1ccccc1F (centres undefined),-,-,-66,-,-,-
COC(=O)c1cc(NS(=O)(=O)c2ccc(NC(C)=O)cc2)ccc1Cl,-,-,-74,-,-,-
CCc1nn(CCCC(=O)NCc2ccc(OC)c(OC)c2)c(=O)c2cc3occc3n12,.,.,.,.,-,.
CC[C@H](C)[C@H]1O[C@]2(CC[C@@H]1C)C[C@@H]1C[C@@H](CC=C(C)[C@@H](O[C@H]3C[C@H](OC)[C@@H](O[C@H]4C[C@H](OC)[C@@H](O)[C@H](C)O4)[C@H](C)O3)[C@@H](C)C=CC=C3CO[C@@H]4[C@H](O)C(C)=C[C@@H](C(=O)O1)[C@]34O)O2,3.5µM,?,-,3.5µM,-,-
COc1cccc(/C=C/C(=O)c2ccc(NS(=O)(=O)c3ccc(C)cc3)cc2)c1,-,5.8µM,-99,?,-,?
CCOC(=O)/C=C/C(=O)OCC(=O)Nc1ccc(OC)c(Cl)c1,-,?,?,.,-,-
N[C@@H](Cc1ccc(O)c(O)c1)C(=O)O,?,-,-107,-,-,-
Cn1c(=O)c([N+](=O)[O-])c(-n2cnc3ccccc32)c2ccccc21,?,?,-98,?,-,?
COC(=O)[C@@H](NC(=O)C1CCCN(c2nc(C)c3ccc(C)cc3n2)C1)C(C)C (some centres undefined),-,.,.,.,-,.
CC(C)(C)C(=O)Nc1c(C(=O)N2CCN(c3ccc(F)cc3)CC2)oc2ccccc12,-,.,.,-,-,.
Cc1ccc(N(Cc2ccccc2)C(=O)c2ccc(S(=O)(=O)N3CCOCC3)cc2)cc1,-,-,-60,-,-,-
CN(C)c1ccc(/C=C/C(=O)c2ccc(O)cc2)cc1,-,?,-105.6,-,-,18.4µM
O=C(CCc1ccccc1)NCc1nc2cccnc2n1Cc1ccc(F)cc1,.,.,.,.,-,.
Cc1c(C(=O)N(C)C2CCOC2)cnn1-c1ncc2c(n1)-c1ccccc1CCC2 (centres undefined),-,.,.,.,-,.
CCCS(=O)(=O)NCc1c(C)ncc2c1CCN(C(=O)c1cccc(C(F)(F)F)c1)C2,-,.,.,.,-,.
C=CCOc1c(CNC2CCCC2)cc(Cl)cc1OC,-,?,-72,-,-,-
O=C1c2ccccc2C(=O)c2c1cccc2N1CCOCC1,?,-,-80.6,-,-,-
Cc1ccc(-c2ccc(=O)n(Cc3cccc(Br)c3)n2)cc1,-,?,-78,-,-,?
O=C(c1cccs1)N1CCN(c2nnc(-c3ccccc3)c3ccccc23)CC1,-,-,-87,-,-,-
CCOc1ccc(CNC(=O)c2cccc(NC(=O)N3CCSc4ncccc43)c2)cc1OC,.,.,.,.,-,.
CCN(CC)c1ccc(/C=N\NC(=O)c2cccc3cc[nH]c23)cc1,.,15µM,-,-,-,23µM
CC(C)c1nc2sc3c(SCC(=O)NCc4ccco4)ncnc3c2c2c1CCC2,-,15µM,-,-,-,-
CCn1ncc(/C=N\NC(=O)c2csc3ccccc23)c1C,-,10µM,-,-,-,12µM
SMILES,S2 tox,MCF10A rerep,IL-1B inflam inh,ATXN2 expr inh,PINK1 expr mod,SW480 rerep
Cc1oc(-c2ccccc2NC(=O)c2ccccn2)nc1CNC(=O)c1ccc(Oc2ccccc2)o1,-,.,.,.,-,.
CC1=C(C(=O)Nc2ccccc2)C(c2ccc(C(=O)O)cc2)n2ncnc2N1 (centres undefined),-,.,.,-,-,.
COc1ccc(OC)c(S(=O)(=O)N2Cc3ccccc3CC2C(=O)Nc2ccc(C(C)=O)cc2)c1 (centres undefined),.,.,.,.,-,.
COc1cccc2c1C(=O)c1c(O)c3c(c(O)c1C2=O)C[C@](O)(C(=O)CO)C[C@@H]3O[C@H]1C[C@H](N)[C@@H](O)[C@H](C)O1,.,-,.,.,.,-
CNc1nc(N)c([N+](=O)[O-])c(Nc2cccc(Cl)c2)n1,?,-,-,.,-,-
COc1ccc(CC2=NN3C([C@@H](CCc4ccccc4)[C@@H](C)O)=NC(C)C3C(=O)N2)cc1OC (some centres undefined),.,.,.,-,.,.
O=S(=O)(Nc1cc(Br)cc2cccnc12)c1ccccc1,.,.,.,.,-,.
O=C(NCCC1=CCCCC1)c1ccc2c(=O)n3nc(Nc4ccccc4)sc3nc2c1,.,.,.,.,-,.

# Bioassay records (PubChem BioAssay)
